In PubChem BioAssay AID2284323 (EPA ToxCast):
Where “and” joins values, the source holds several entries; their conditions need not be identical. Equal entries are not always repeated. Calls of active or inactive are those of the source. How the source made its calls: active means hit-call score of the fitted dose curve at least 0.9, where 1 is the maximum; inactive means score below 0.9.

The compounds below were run on NCBI gene 447152 (assay: CCTE_GLTED_xIYD: CCTE's Xenopus Iodotyrosine Deiodinase (xIYD) Inhibition Assay, Great Lakes Toxicology and Ecology Division (GLTED) Lab).
Experimental: CCTE_GLTED_xIYD is a cell-free, single-readout assay that uses Xenopus (frog) iodotyrosine deiodinase (xIYD) enzyme from liver microsomes. Assay is based on iodide release measured by the Sandell-Kolthoff method and is run in 96-well plate format with assay plates run in triplicate (n=3) with measurements taken at 3 hours after chemical dosing. Platewise-normalization was used based on positive control (3-Nitro-L-tyrosine, MNT) and negative/solvent controls (DMSO, NaOH).CCTE_GLTED_xIYD is the assay component measured from the CCTE_GLTED_xIYD assay. It measures substrate involved in regulation of catalytic activity using spectrophotometry. The assay measures the deiodination activity of Xenopus (frog) IYD on the substrate monoiodotyrosine (MIT). After 3h incubation of substrate, enzyme, and test chemical, the components are applied to a 96-well Dowex column. Free iodide is not retained by the column and is separated from interfering assay components. The free iodide is measured by the Sandell-Kolthoff reaction in which the rate of reduction of cerium (Ce+4 to Ce+3) by arsenic (As+3 to As+5) is increased by the presence of iodide. This is observed as the loss of yellow color in the reaction and the quantified by the change in absorbance at 420 nm. The change in reaction rate is proportional to the amount of iodide present.Data from the assay component CCTE_GLTED_xIYD was analyzed at the assay endpoint CCTE_GLTED_xIYD in the positive analysis fitting direction relative to DMSO as the negative control and baseline of activity. Using a type of enzyme reporter, loss-of-signal activity can be used to understand iodotyrosine deiodinase activity. To generalize the intended target to other relatable targets, this assay endpoint is annotated to the 'dehalogenase' intended target family, where the subfamily is 'iodotyrosine deiodinase'.
Human transthyretin (TTR) assay, developed at Great Lakes Toxicology and Ecology Division (GLTED) within the EPA's Center for Computational Toxicology and Exposure (CCTE), is designed to test the chemicals' ability to displace T4 from the TTR protein. TTR (0.125uM) is incubated in presence of test chemical for 2 hours during which disrupting chemicals displace ANSA from the TTR protein. Results read fluorescence at 380 excitation and 475 emission.
O=S(=O)(O)C(F)(F)C(F)(F)C(F)(F)C(F)(F)C(F)(F)C(F)(F)C(F)(F)C(F)(F)F was tested, and the AC50 was 36.4 µM (active) and 27.5 µM (active). In the case of O=C(O)C(F)(F)C(F)(F)C(F)(F)C(F)(F)C(F)(F)C(F)(F)C(F)(F)C(F)(F)C(F)(F)C(F)(F)F, the AC50 is reported as 35.9 µM (active). For O=C(O)C(F)(F)C(F)(F)C(F)(F)C(F)(F)C(F)(F)C(F)(F)C(F)(F)C(F)(F)F, the AC50 was 39.2 µM (active). In the case of O=C(O)C(F)(F)C(F)(F)C(F)(F)C(F)(F)C(F)(F)C(F)(F)C(F)(F)C(F)(F)C(F)(F)F, the AC50 is reported as 73.7 µM (active). With NS(=O)(=O)C(F)(F)C(F)(F)C(F)(F)C(F)(F)C(F)(F)C(F)(F)C(F)(F)C(F)(F)F the AC50 was 61.2 µM (active).
